# Measurements taken from PubChem BioAssay AID1259420 (Broad Institute, 2018).
# In all, about 1,000 compounds went through this assay and about 250 (25%) were called active. Another 31% or so got no clear call; they are omitted. These entries were drawn from the full list. Potency and affinity values are given separately. A number with no mark means an inactive call. The rule behind the calls is not given here.
# Test: T. gondii intracellular growth, IFN-gamma absent, dose response, cell-based (AID 1259420);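 note: host cells were HeLa; final incubation lasted 72 hours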
# Settings: Toxoplasma gondii growth in host cells, no IFN-gamma
compound,measurement,setting,value
O=S(=O)(Cc1ccccc1)N1CC2CN(Cc3cccc(Cl)c3)CC2C1 (configuration not stated),max activity,at 19.5 µM unless noted,19.1%
Cc1ccccc1-c1ccc([C@H]2[C@@H](CO)N3C(=O)CN(C(=O)c4ccncc4)C[C@H]23)cc1,max activity,at 19.5 µM unless noted,-12.2% [at 5 µM]
CC(C)CNc1nc2c(cc1C(=O)NC(C)C)CCN(c1ccncn1)CC2,max activity,at 19.5 µM unless noted,-10.6% [at 5 µM]
O=C(Nc1ccccc1F)N1CCCCN2[C@H](C1)[C@H](c1ccc(/C=C/c3ccccc3)cc1)[C@@H]2CO,max activity,at 19.5 µM unless noted,13.2%
COc1ccccc1-c1ccc([C@@H]2[C@H](CO)N3CCCCN(C(=O)c4cccnc4)C[C@@H]23)cc1,max activity,at 19.5 µM unless noted,16.2%
COc1ccccc1-c1ccc([C@@H]2[C@@H](CO)N3CCCCN(C(=O)c4cccnc4)C[C@@H]23)cc1,max activity,at 19.5 µM unless noted,-4.65% [at 5 µM]
COc1ccccc1-c1ccc([C@@H]2[C@H]3CN(C(=O)c4cccnc4)CCCCN3[C@H]2CO)cc1,max activity,at 19.5 µM unless noted,9.09% [at 0.16 µM]
CCN1C(=O)CO[C@H]2CN(C(=O)c3cnc4ccccc4c3)C[C@@H]21,max activity,at 19.5 µM unless noted,-7.5% [at 0.16 µM]
Cn1cnc2c1C(C(=O)O)CN(C(=O)c1ccsc1)C2 (configuration not stated),max activity,at 19.5 µM unless noted,-15.3% [at 10 µM]
CCn1cc(NC(=O)c2cccc(CN3C[C@@H](C)O[C@@H](C)C3)c2)nn1,max activity,at 19.5 µM unless noted,-7.36% [at 0.3 µM]
CN(C)C(=O)c1ccc2nnc3ncn(Cc4ccccc4)c3c2c1,max activity,at 19.5 µM unless noted,9.7% [at 2.6 µM]
CS(=O)(=O)N1CC(=O)N2[C@H](C1)[C@@H](c1ccc(C#Cc3ccc(F)cc3)cc1)[C@@H]2CO,max activity,at 19.5 µM unless noted,5.83% [at 2.6 µM]
O=C(Cc1ccccn1)N1CC(=O)N2[C@H](CO)[C@@H](c3ccc(C#CCC4CCCC4)cc3)[C@H]2C1,max activity,at 19.5 µM unless noted,20.5%
CS(=O)(=O)N1CC(=O)N2[C@H](CO)[C@@H](c3ccc(C#Cc4ccc(F)cc4)cc3)[C@H]2C1,max activity,at 19.5 µM unless noted,15.4%
O=C(Cc1ccccn1)N1CC(=O)N2[C@H](CO)[C@@H](c3ccc(C#CCC4CCCC4)cc3)[C@@H]2C1,max activity,at 19.5 µM unless noted,18.5%
O=C(c1ccc(F)cc1)N1CC(=O)N2[C@H](CO)[C@@H](c3ccc(C#CCC4CCCC4)cc3)[C@@H]2C1,max activity,at 19.5 µM unless noted,23.3%
O=C(Cc1ccccn1)N1CC(=O)N2[C@H](C1)[C@H](c1ccc(C#CCC3CCCC3)cc1)[C@@H]2CO,max activity,at 19.5 µM unless noted,12.6%
CS(=O)(=O)N1CCOC2C(COc3ncccn3)CCC21 (configuration not stated),max activity,at 19.5 µM unless noted,-15% [at 0.3 µM]
CCOC(=O)c1c(C)[nH]c(-c2ccccc2)c1-c1ccccc1,max activity,at 19.5 µM unless noted,4.75% [at 10 µM]
O=C(O)c1ccc(C2C(=O)NNCC2N2CCCC2)s1 (configuration not stated),max activity,at 0.16 µM,8.24%
same,max activity,at 19.5 µM,10.9%
Fc1cccnc1OC1COC2(CCN(Cc3ccsc3)CC2)C1 (configuration not stated),max activity,at 19.5 µM unless noted,18.6%
C[C@@H](N)C1CCC(C(=O)Nc2ccncc2)CC1 (some centres not stated),max activity,at 19.5 µM unless noted,-12.3% [at 0.08 µM]
Cc1cccc(-n2ncc3c(NC4CCCCCCCCCCC4)ncnc32)c1,max activity,at 19.5 µM unless noted,8.82% [at 10 µM]
COc1cccc(NC(=O)N2CC(=O)N3[C@@H](CO)[C@@H](c4ccc(C#CCC5CCCC5)cc4)[C@@H]3C2)c1,max activity,at 19.5 µM unless noted,9.07% [at 21 µM]
COc1ccc(C#Cc2ccc([C@@H]3[C@H]4CN(C(=O)NC(C)C)CC(=O)N4[C@H]3CO)cc2)cc1,max activity,at 19.5 µM unless noted,9.38% [at 0.6 µM]
COc1cccc(NC(=O)N2CC(=O)N3[C@H](C2)[C@H](c2ccc(C#CCC4CCCC4)cc2)[C@@H]3CO)c1,max activity,at 19.5 µM unless noted,38.8% [at 21 µM]
COc1ccc(C#Cc2ccc([C@H]3[C@H]4CN(C(=O)NC(C)C)CC(=O)N4[C@H]3CO)cc2)cc1,max activity,at 19.5 µM unless noted,13% [at 10 µM]
COc1ccc(C#Cc2ccc([C@@H]3[C@H](CO)N4C(=O)CN(C(=O)NC(C)C)C[C@@H]34)cc2)cc1,max activity,at 5 µM,-8.81%
same,max activity,at 19.5 µM,-6.49%
O=C1NCC(=O)N2CCN(C(=O)Nc3cc(Cl)cc(Cl)c3)CC12 (configuration not stated),max activity,at 19.5 µM unless noted,17.6% [at 2.6 µM]
CC(=O)N1Cc2ncn(CC3CC3)c2C(COCC2CCOCC2)C1 (configuration not stated),max activity,at 19.5 µM unless noted,-7.3% [at 0.16 µM]
C=CCN1CCC2(CC1)CC(NCc1ccc(C)s1)c1ccccc1O2 (configuration not stated),max activity,at 19.5 µM unless noted,5.11% [at 0.3 µM]
C/C=C/c1ccc([C@H]2[C@H]3CN(C(=O)Nc4cccc(OC)c4)CC(=O)N3[C@H]2CO)cc1,max activity,at 19.5 µM unless noted,-14.5% [at 2.6 µM]
CCCNC(=O)N1CC(=O)N2[C@@H](CO)[C@H](c3ccc(C#Cc4cccc(OC)c4)cc3)[C@@H]2C1,max activity,at 19.5 µM unless noted,15.9%
CCCNC(=O)N1CC(=O)N2[C@H](C1)[C@@H](c1ccc(C#Cc3cccc(OC)c3)cc1)[C@@H]2CO,max activity,at 19.5 µM unless noted,8.44% [at 2.35 µM]
COc1ccc(C#Cc2ccc([C@H]3[C@@H](CO)N4C(=O)CN(C(=O)NC(C)C)C[C@@H]34)cc2)cc1,max activity,at 19.5 µM unless noted,22.6%
